PubChem BioAssay (NCATS)
The source made the active and inactive calls. Calls come from the whole dose curve; as a rule, active = well fitted curve in the direction sought with a large enough effect; inconclusive = small, poorly fitted or top-dose-only effect, or another doubt; inactive = no such curve, though single readings can be large or run the other way.

Assay: Cellular Toxicity (caspase-3) BJ (AID 658)
Conditions: BJ fibroblasts, luminescence, normalized: DMSO 0%, staurosporine 100%; series mostly up to 91.7 µM
Description: NIH Chemical Genomics Center [NCGC]
NIH Molecular Libraries Screening Centers Network [MLSCN]
National Institutes of Environmental Health Sciences [NIEHS]
National Toxicology Program [NTP]
We have developed a 1536-well cell-based assay for quantitative high throughput screening (qHTS) against a number of cell lines to determine in vitro caspase 3/7 activity of small molecules. This particular assay uses BJ cell line which is derived from normal human foreskin fibroblast.
NCGC Assay Protocol Summary:
The Caspase-Glo 3/7 assay (Promega) is a homogeneous method to measure caspase-3 and caspase-7 activities in cultured cells. The quantitation of caspase 3/7 activity is based on the cleavage of a peptide-aminoluciferin substrate. After caspase cleaves the substrate the free aminoluciferin is liberated and serves as the substrate of luciferase, which generates the light. The luminescent signal is proportional to amount of caspase 3/7 activity present.
Using the Caspase-Glo 3/7 assay, the amount of caspase 3/7 activity was measured in the BJ cell line with complete culture medium following compound treatment for 16 hours. The assay was performed in opaque white 1536-well plates. In the screen, staurosporine and tamoxifen were used as positive controls. Library compounds were measured for their ability to cause the activation of caspase 3/7 in the cell line, as reflected by an increase in luminescence signal, in a concentration-dependent manner. Data were normalized to the controls for basal activity (DMSO only) and 100% stimulation (10 uM staurosporine). AC50 values were determined from concentration-response data modeled with the standard Hill equation.
qHTS protocol for caspase 3/7 assay in the BJ cells
[Step] [Parameter] [Value] [Description]
1. Reagent; 5 uL; 1000 the BJ cells/well
2. Time; 5 hr; 37 °C incubation
4. Controls; 23 nL; Tamoxifen 0.23 uM to 100 uM & staurosporine 1.4 pM to 100 uM
5. Time; 16 hr; 37 °C incubation
6. Reagent; 5 uL; Caspase-Glo 3/7 reagent
7. Time; 1 hr; Room Temperature
8. Detection; Luminescence; Viewlux plate reader
Keywords: caspase 3/7, apoptosis, the BJ cell line, luminescence, NTPHTS, NTPHTS_NCGC, NIEHS, EPA, DSSTox, MLSMR, MLSCN, NIH Roadmap, qHTS, NCGC

Structure (SMILES) | outcome
NNC(N)=S | inactive
C=CCCC#N | inactive
Cl/C=C/CCl | inactive
Nc1ccc(Cc2ccc(N)cc2)cc1 | inactive
Cc1cc(-c2cc(C)c(N)c(C)c2)cc(C)c1N | inactive
CCSC(=O)N1CCCCCC1 | inactive
Cc1ccc2c(c1N)C(=O)c1ccccc1C2=O | inactive
Nc1c(Br)cc([N+](=O)[O-])cc1[N+](=O)[O-] | inactive
ClC=CCl | inactive
CC12CC1(C)C(=O)N(c1cc(Cl)cc(Cl)c1)C2=O (stereo not given) | inactive
ClCc1ccccc1 | inactive
Oc1c(Cl)cccc1Cl | inactive
CCCCCCCCCCCCCl | inactive
Clc1ccc(Cl)c(Cl)c1 | inactive
Cc1ccc(N)c(C)c1 | inactive
O=S(=O)(Cl)c1ccccc1 | inactive
CC(C)Br | inactive
ClC(Cl)c1ccccc1 | inactive
O=[N+]([O-])c1cccc2c([N+](=O)[O-])cccc12 | inactive
NC1CCC(CC2CCC(N)CC2)CC1 (stereo not given) | inactive

Structure (SMILES) | outcome
Cc1coc2c1CCC(C)C2 (stereo not given) | inactive
CCCCCc1cc(O)cc(O)c1 | inactive
[O-][Cl+]O | inactive
Cc1cnc[nH]1 | inactive
ClCCBr | inactive
CCNCC | inactive
CCCCC#N | inactive
O=[N+]([O-])c1cccc(O)c1 | inactive
Cc1cc(Cl)ccc1O | inactive
CCOC(=O)C1OC1(C)c1ccccc1 (stereo not given) | inactive
Clc1ccccc1 | inactive
CC(C#N)CCC#N (stereo not given) | inactive
Nc1cc(Cl)ccc1O | inactive
c1ccc(OCC2CO2)cc1 (stereo not given) | inactive
CC(C)CON=O | inactive
c1ccc(P(c2ccccc2)c2ccccc2)cc1 | inactive
CC(=O)[O-].CC(=O)[O-].CC(=O)[O-].[Cr+3] | inactive
CCN(CC)N=O | inactive
C=CC(=O)OCC(C)C | inactive
CC(C)[C@]12CC(=O)[C@H](C)[C@H]1C2 | inactive
